Hit rate of the full screen: of about 310,000 compounds, about 14,000 (4.5%) showed an effect of 50% or more. Effects have a minus sign here. The entries come from a sample that favours strong results as a whole.
biological target: human ether-à-go-go-related gene (hERG) potassium channel (human, UniProt Q12809); assay: primary screen, population patch clamp on CHO cells stably expressing hERG; higher = less effect of the substance
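Further: peak tail current of the secondary pulse compared with the same well before compound.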

human ether-à-go-go-related gene (hERG) potassium channel, sequence (Q12809 whole entry, looked up): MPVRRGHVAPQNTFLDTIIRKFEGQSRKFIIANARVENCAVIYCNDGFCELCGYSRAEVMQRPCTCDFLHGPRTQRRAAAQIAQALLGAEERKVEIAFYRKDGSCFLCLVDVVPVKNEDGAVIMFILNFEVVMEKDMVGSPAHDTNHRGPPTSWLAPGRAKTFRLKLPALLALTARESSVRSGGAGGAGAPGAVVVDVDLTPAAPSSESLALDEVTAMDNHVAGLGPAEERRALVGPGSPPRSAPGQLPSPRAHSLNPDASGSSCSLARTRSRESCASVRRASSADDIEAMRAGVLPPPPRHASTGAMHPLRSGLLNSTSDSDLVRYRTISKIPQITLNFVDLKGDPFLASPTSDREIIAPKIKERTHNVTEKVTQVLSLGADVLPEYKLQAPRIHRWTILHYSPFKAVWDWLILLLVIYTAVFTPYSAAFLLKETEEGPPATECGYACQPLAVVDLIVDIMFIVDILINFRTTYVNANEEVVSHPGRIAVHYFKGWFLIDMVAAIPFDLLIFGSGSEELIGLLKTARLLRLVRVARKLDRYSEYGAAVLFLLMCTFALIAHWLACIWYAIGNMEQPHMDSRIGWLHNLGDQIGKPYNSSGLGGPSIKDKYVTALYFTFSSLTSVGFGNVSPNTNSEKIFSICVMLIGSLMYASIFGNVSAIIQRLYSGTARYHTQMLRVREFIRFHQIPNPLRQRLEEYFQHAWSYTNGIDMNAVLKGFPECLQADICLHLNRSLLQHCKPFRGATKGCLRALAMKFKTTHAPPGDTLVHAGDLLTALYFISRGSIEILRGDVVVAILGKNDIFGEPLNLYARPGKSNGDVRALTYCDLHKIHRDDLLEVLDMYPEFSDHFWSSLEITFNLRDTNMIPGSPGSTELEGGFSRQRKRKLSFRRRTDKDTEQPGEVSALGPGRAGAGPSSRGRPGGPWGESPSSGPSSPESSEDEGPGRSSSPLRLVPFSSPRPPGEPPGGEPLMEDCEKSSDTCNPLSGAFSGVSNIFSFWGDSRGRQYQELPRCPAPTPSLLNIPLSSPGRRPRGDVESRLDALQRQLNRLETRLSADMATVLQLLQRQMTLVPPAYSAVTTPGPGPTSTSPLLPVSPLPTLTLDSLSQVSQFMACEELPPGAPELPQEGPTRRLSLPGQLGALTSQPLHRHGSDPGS

Structure (SMILES)	hERG current change (%, negative = inhibition) at 10uM
CC(C)[C@H](NC(=O)c1ccccc1F)C(=O)Nc1ccc2c(c1)OCO2	5.82%
CC(=O)COc1ccc2c3c(c(=O)oc2c1C)CCCCC3	-8.54%
Cn1c(=O)cc(OCC(=O)NCCCN2CCN(c3ccccc3F)CC2)c2ccccc21	-45.4%
COCCCn1c(C)nnc1SCC(=O)NNC(=O)COc1ccc(Cl)cc1	22.6%
CCOC(=O)C1CCN(CC(O)COCc2cccs2)CC1 (stereo not shown)	-38%
CN1CCCC(OC(=O)COc2ccccc2)C1.Cl (stereo not shown)	10.4%
O=C(NCC1CCCO1)c1ccc(S(=O)(=O)N2CCC(c3nc4ccc(Cl)cc4[nH]3)CC2)cc1 (stereo not shown)	-18%
O=C(c1ccco1)N1CCN(c2ncnc3c2oc2ccccc23)CC1	-55.4%
O=C(CCCc1nc(-c2ccc(Cl)cc2)no1)NC1CCCC1	-1.19%
C[C@@H](O)c1nc2ccccc2n1N	9.12%
COc1ccc2c(c1)c1nc3ccccc3nc1n2Cc1ccc(OC(C)C)c(OC)c1	-0.905%
N#Cc1nc(-c2ccccc2Cl)oc1N1CCOCC1	-4.51%
Cc1cc(=O)n(C)c(=O)n1CCCCOc1ccc([N+](=O)[O-])cc1	-68.9%
COc1ccc(C2c3[nH]c4ccccc4c3C[C@H]3C(=O)N(c4ccccc4C(=O)N4CCC[C@H]4C(=O)O)C(=O)N23)cc1 (stereo partly shown)	3.11%
COc1ccc(-c2[nH]ncc2CN2CCN(c3ccccn3)CC2)c(OC)c1	-31.5%
Cc1ccc(CN2CCN(/N=C/c3ccccc3)CC2)cc1	-12.7%
COc1ccc(CN2CCN(C(=O)c3ccco3)CC2)cc1OC.O=C(O)C(=O)O	16.8%
Cc1ccc(NC(=S)N(CCCN2CCN(C)CC2)Cc2cccs2)cc1C	-57%
COc1ccc(C2(c3ccc(OC(C)=O)cc3OC(C)=O)CC(c3ccccc3)NC(=S)N2)cc1 (stereo not shown)	-50.2%
Cc1ccc2nc3c(c(Nc4ccccc4)c2c1)CCC3.Cl	-71.7%
O=C(c1ccco1)N1CCN(C(=O)c2cnn(-c3ccc(Cl)cc3)c2C2CCNCC2)CC1	15%
COc1ccc(-c2[nH]ncc2CN2C[C@@H]3CCC[C@H]2C3)c(F)c1	8.16%
CCOc1ccc(-c2cc(C)[n+](CCN3CCOCC3)c(-c3ccc(OCC)cc3)c2)cc1.[O-][Cl+3]([O-])([O-])[O-]	-41.4%
Cc1ccc(OCC(=O)N2CCN(CC3CC4C=CC3C4)CC2)cc1.O=C(O)C(=O)O (stereo not shown)	-24.3%

Structure (SMILES)	hERG current change (%, negative = inhibition) at 10uM
CCOc1ccccc1NC(=O)Cn1c(=O)n(-c2ccccc2)c(=O)c2oc3ccccc3c21	-16.4%
COc1cccc(OCc2cc(C(=O)N3CCN(c4ccccc4OC)CC3)no2)c1	6.19%
COc1ccc2oc(C(=O)NN3C(C)CCCC3C)c(C)c2c1 (stereo not shown)	16.1%
CSc1nc2nc3c(c(=O)n2[nH]1)CN(Cc1ccccc1)CC3	-20.5%
O=C(N/C(=C\c1ccco1)C(=O)N1CCC(O)CC1)c1ccccc1	27.7%
CN1CCN(CCCNC(=O)Cn2nc(-c3ccccc3)ccc2=O)CC1	14.1%
Cc1cc2oc(=O)cc(C)c2c(=O)o1	-65.8%
CC(C)[C@H](NC(=O)OCc1ccccc1)C(=O)OCC(=O)N1CCN(c2ccccc2)CC1	-58.3%
CCOc1ccc(C(=O)NCC(C)NC(=O)c2ccc(OCC)cc2)cc1 (stereo not shown)	24.5%
Clc1ccc2nc(C3CCN(Cc4ccccc4)CC3)[nH]c2c1	-73.4%
CSCCC(NC(=O)COc1ccccc1)C(=O)N(C)Cc1ccc(Cl)cc1Cl (stereo not shown)	-24.5%
CC1(C)CC(=O)C=C(Nc2ccc([N+](=O)[O-])cc2)C1	-16.6%
O=C(O)c1ccc(OCC(O)Cn2c3ccccc3c3ccccc32)cc1 (stereo not shown)	-18.5%
CC1CCN(S(=O)(=O)c2cccc(C(=O)Nc3ccccn3)c2)CC1	-22.1%
O=C(Nc1ccccc1Cl)N1CCN(C/C=C/c2ccccc2)CC1	-25.9%
CC(CCc1ccc(O)cc1)NCCc1ccc(O)c(O)c1.Cl (stereo not shown)	-13.9%
CCc1ccc(-c2cc3c(=O)n(CC(=O)NCCN4CCCCC4C)nc(C)n3n2)cc1 (stereo not shown)	-57.5%
O=C(NCCc1ccccc1)c1ccc(Cl)cc1[N+](=O)[O-]	-0.169%
CSc1ccc(C(=O)C2CCCN(C(=O)CCCn3cncn3)C2)cc1 (stereo not shown)	-40.5%
CCCCC(=O)Nc1ccc(C(=O)Nc2ccc(OC)cc2[N+](=O)[O-])cc1	-8.04%
CC(C)(C)NCc1cccn1-c1sc2c(c1C#N)CCCC2	-13.4%
CN1C(C(=O)NCC2CC2)CC2Cn3c(nc4cc5ccccc5cc43)C21 (stereo not shown)	-21.2%
COc1ccccc1CNC(=O)CSc1ccc(Br)cc1	-3.01%
CCN1CCN(CCC(=O)Nc2ccc(C)cc2)CC1.Cl	-8.34%

Structure (SMILES)	hERG current change (%, negative = inhibition) at 10uM
C=CCNC(=S)NNc1nc(Nc2ccccc2)nc(N2CCCCC2)n1	10.3%
COC(=O)C1CCN(CCCOc2ccc(CN3CCN(c4ccc([N+](=O)[O-])cc4)CC3)cc2)CC1	-74.3%
O=C(CC1C(=O)NCCN1CC1CCCCC1)NCc1cc(F)ccc1F (stereo not shown)	1.77%
COc1cc(/C=N/NC(=O)Cc2ccccc2)ccc1Oc1ccc([N+](=O)[O-])cc1[N+](=O)[O-]	1.03%
Cc1ccccc1OCCC(=O)N(Cc1ccccc1)c1c(N)n(Cc2ccccc2)c(=O)[nH]c1=O	-7.3%
CCOC(=O)C1CCN(C/C=C/c2ccccc2OC)CC1	-20.5%
NC(=O)C(c1ccccc1)c1ncc(C(F)(F)F)cc1Cl (stereo not shown)	4.88%
CN(C)S(=O)(=O)c1cccc(NC(=O)c2cc3ccccc3o2)c1	-13.7%
Cc1ccc(C)c(CSC2=NCCN2C(=O)Cc2ccc([N+](=O)[O-])cc2)c1	-4.06%
CNC(=O)C(C)c1ncc(C(F)(F)F)cc1Cl (stereo not shown)	17.6%
O=C1CC(c2ccco2)CC2=C1C=Nc1ccccc1N2 (stereo not shown)	-24.9%
Cc1occc1-c1nnc(SCC(=O)N2CCN(c3ccc(F)cc3)CC2)n1C	-58.5%
O=C(Cn1c(=O)n(Cc2ccco2)c(=O)c2c3c(sc21)CCCC3)Nc1ccccc1	18%
COc1ccccc1CC(=O)Nc1cccc(C(=O)Nc2nccs2)c1	-0.755%
O=C(c1ccc(Cl)cc1)C1CCCN(Cc2cccn2-c2cccnc2)C1 (stereo not shown)	-42%
Cc1cc(N2CCN(c3ccccc3)CC2)n2c(n1)nc1ccccc12	-68.7%
COc1ccc2cc(-c3[nH]ncc3CN3CCCC3c3nonc3C)ccc2c1 (stereo not shown)	0.998%
CCOC(=O)C1CCCN(C(=O)c2cc(-c3ccccc3)nc3ccccc23)C1 (stereo not shown)	-9.9%
CCN1CCN(c2ccc(S(=O)(=O)N3CCOCC3)cc2NC(=O)c2ccccc2OC(F)F)CC1	-42.5%
COc1ccc(CCNC(=O)CSc2ccc3nnc(CCNC(=O)c4ccccc4)n3n2)cc1OC	6.1%
O=C(NCc1ccc(Cl)c(Cl)c1)c1ccc2c(c1)OCO2	-10.7%
COc1ccc(N2CCN(CC(O)COc3cc(C)cc(C)c3)CC2)cc1.Cl (stereo not shown)	-48.8%
CCCNC(=O)N1CCN(c2nc(C(C)C)c3c(c2C#N)CC(C)(C)OC3)CC1	4.84%
Cl.OC(COCc1ccccc1)CN1CCCC1 (stereo not shown)	-6.03%

Structure (SMILES)	hERG current change (%, negative = inhibition) at 10uM
O=C(NCCc1ccc(Cl)cc1)C1CCN(S(=O)(=O)c2ccc(-n3cnnn3)cc2)CC1	-69%
COC(=O)c1[nH]c2ccccc2c1NC(=O)CN1CCCCCC1	-21.5%
O=C(c1cc(C2CC2)on1)N1CCCC(N2CCN(c3ccc(F)cc3)CC2)C1 (stereo not shown)	-63.7%
COc1ccc(-c2ccc(Nc3ccc(S(=O)(=O)N4CCCC4)cc3)nn2)cc1OC	6.55%
CCCCCCn1nc(C(=O)N(CC(C)C)c2c(N)n(CCCC)c(=O)[nH]c2=O)c2ccccc2c1=O	-51.9%
Cc1c(C(=O)N(Cc2ccc(N(C)C)cc2)CC2CCCO2)oc2ccccc12 (stereo not shown)	-26.5%
COc1ccc(CCN2C(=O)N[C@@H](CCC(=O)O)C2=O)cc1	19%
OCCC1CN(C2CCC2)CCN1Cc1ccc(F)c(F)c1 (stereo not shown)	5.12%
Cc1ccc(S(=O)(=O)N(C)C)cc1NC(=O)C1Cc2ccccc2CN1C(=O)c1ccco1 (stereo not shown)	-9.91%
COc1ccc(Cl)cc1NC(=O)C(C)N1CCN(C/C=C/c2ccccc2)CC1.O=C(O)C(=O)O (stereo not shown)	-63.4%
COc1ccc(-c2nnc3n2CCCCC3)cc1	19.9%
COc1ccc(CN2CCN(CCCc3ccccc3)CC2)c(OC)c1	-76.6%
CCOC(=O)N1CCN(C(=O)c2ccc(OC)c(OC)c2)CC1	18.5%
O=C(C1CCN(S(=O)(=O)c2cnc[nH]2)CC1)N1CCN(Cc2ccc3c(c2)OCO3)CC1	0.674%
O=C(NCCc1ccc(Cl)cc1)C1CCN(S(=O)(=O)N2CCCC2)CC1	-52.3%
COCCn1c(SCC(=O)N2CCCC2)nc2c([nH]c3ccccc32)c1=O	-61.3%
CCCCNC(C(=O)Nc1cccc(S(=O)(=O)N2CCOCC2)c1)c1ccccc1 (stereo not shown)	-50.7%
CC(NC(=O)c1cnc2n(c1=O)CCS2)c1ccccc1 (stereo not shown)	3.42%
CCCC(=O)Nc1cc(-c2nnc(OC)c3ccccc23)ccc1N1CCOCC1	-42.9%
CCOC(=O)CC(=O)CSc1ncnc2c1oc1ccccc12	5.2%
Cc1cccc(OCC(=O)N2CCN(Cc3ccc([N+](=O)[O-])cc3)CC2)c1.O=C(O)C(=O)O	-73%
O=C(C1=C(O)C(=O)N(c2ncccn2)C1c1ccc(Cl)cc1)c1ccco1 (stereo not shown)	7.37%

Source: PMC4336329 (PLoS ONE, 2015)
